# In all, about 320,000 compounds went through this assay and about 1,300 (0.41%) were called active. Roughly 3% stayed inconclusive and do not appear here. The rule behind the calls is not given here. These entries were drawn from the full list. Measured potencies and affinities stand elsewhere.
# Assay: growth inhibition of non-replicating M. tuberculosis (AID 488890);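 note: plate controls were DMSO cells for no effect and high antibiotic wells for full effect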
# Details: Mycobacterium tuberculosis non-replicating, at 25 µM, stronger effect = higher value
row,SMILES,inhibition [%]
1,O=C(CSc1ncn[nH]1)Nc1c(F)cc(F)cc1Br,-11.1
2,Cc1ccc(NC(=O)CC(C)c2ccccc2)cc1S(=O)(=O)N1CCOCC1 (stereo not drawn),10.4
3,O=C(O)CNC(=S)N(Cc1ccccc1)Cc1cccnc1,6.66
4,O=C(CSc1nncs1)Nc1nccs1,-27.1
5,COCCN1CCn2c(nc3cc(NC(=O)Cn4nc(C)c5ccccc5c4=O)ccc32)C1,-5.63
6,COc1ccc(OCCNc2cc(N3CCCCC3)ccc2[N+](=O)[O-])cc1,72.4
7,COc1ccc(OCCNc2cc(N3CCOCC3)ccc2[N+](=O)[O-])cc1,26.3
8,Cc1ccsc1C(=O)C1CCCN(Cc2sc(N(C)C)nc2Cl)C1 (stereo not drawn),-9.22
9,CC1CC(c2ccccc2)n2nc(NC(=O)c3ccco3)nc2N1 (stereo not drawn),3.85
10,CC1CCCC(NC(=O)CCCn2ncn3c(cc4occc43)c2=O)C1C (stereo not drawn),-13.3
11,CC1Cc2ccccc2N1C(=O)c1ccc(N2CCCCC2)c([N+](=O)[O-])c1 (stereo not drawn),20.8
12,Cc1ccc2sc3ccc(NC(=O)c4ccccc4Cl)cc3c(=O)c2c1,-1.36
13,Cc1ccc(C(=O)N[C@H](C(=O)NC2CCCCCCC2)C(C)C)cc1,-6.5
14,Cc1ccc(C(=O)N[C@H](C(=O)NC2CCCCC2)C(C)C)cc1,15.5
15,CN(C)c1cc[n+](CC(=O)N2c3ccccc3Sc3ccccc32)cc1,6.94
16,CC1(c2cc(C(F)(F)F)n3nc(C(=O)O)cc3n2)CC1,-1.85
17,Fc1ccc(Oc2cnc3ccccc3n2)cc1,75.1
18,CCC(=O)Nc1nc2ccccc2n1CCN(CC)CC,12.6
19,Cc1nc2ccccc2n1Cc1ccc(Cl)cc1,16.2
20,CCC(=O)Nc1nc2ccccc2n1CCN1CCOCC1,2.63

row,SMILES,inhibition [%]
1,CCS(=O)(=O)c1nc2ccccc2n1Cc1ccccc1Cl,17.3
2,CCn1c(NCc2ccccc2Cl)nc2ccccc21,26.2
3,CCC(=O)Nc1nc2ccccc2n1CCN(C)C,28.6
4,Cc1ccc(CNC(=O)c2nnn(-c3cccc(C)c3)c2N)cc1,27.4
5,O=c1c2ccccc2nnn1COc1ccc(F)cc1Cl,33
6,N#CC(C#N)=C1NC2(CCCCC2)Cc2ccccc21,-7.74
7,CN(CC(=O)Nc1cccc(F)c1)C(=O)c1ccc(C2SCCS2)cc1,16
8,COc1ccc(NC(=O)c2cnc(SCC(=O)NCCc3ccccc3)n(C)c2=O)cc1,-6.78
9,COc1ccccc1C(=O)N(CCC1CCCN1C)c1nc2ccccc2s1 (stereo not drawn),12.9
10,CCCCn1c(N)c(N(CCOC)C(=O)c2sc3cc(F)ccc3c2Cl)c(=O)[nH]c1=O,-5.03
11,NS(=O)(=O)c1ccc(NC(=O)COC(=O)COc2ccc3ccccc3c2)cc1,34.3
12,O=C(CSc1n[nH]c(=O)n1Cc1ccco1)Nc1ccccc1,-4.65
13,CCN1C(=O)C(CC(=O)Nc2ccc(Br)cc2)N(CCCc2ccccc2)C1=S (stereo not drawn),41.5
14,Cc1ccc(NC(=O)O/N=C/c2ccc(F)cc2)cc1,4.77
15,O=C(Nc1ccccc1)ON=C1CCCC1,69.3
16,O=C(COc1cc2oc(=O)c3c(c2cc1Cl)CCC3)Nc1cccnc1,5.55
17,Cc1cc(NC(=O)CCS(=O)(=O)c2nc(-c3ccccc3)cc(C(F)(F)F)n2)no1,41.1
18,CCOC(=O)CSc1nc(-c2ccccc2)cc(C(F)(F)F)n1,69.6
19,CCOC(=O)CCSc1nc(-c2ccccc2)cc(C(F)(F)F)n1,8.6
20,COc1ccccc1-c1cc(C(F)(F)F)nc(S(=O)(=O)CCCC(=O)O)n1,44.3

row,SMILES,inhibition [%]
1,COc1ccc(-c2cc(C(F)(F)F)nc(N)n2)cc1,6.01
2,Cc1ccc(-c2cc(C(F)F)nc(N3CCOCC3)n2)cc1,17.6
3,Cc1ccc(-c2cc(C(F)F)nc(N3CCC(C)CC3)n2)cc1,8.45
4,COc1ccc(-c2cc(C(F)(F)F)nc(S(=O)(=O)CCC(=O)N3CCOCC3)n2)cc1,79
5,O=C1OC[C@H]2CCCN2C(=O)[C@@H](CC(=O)N(CCO)Cc2ccccc2)C/C=C\C[C@H]1Cc1ccc(F)cc1,47.4
6,O=C1NNC(c2ccccc2)=N/C1=C\c1ccccc1,-6.71
7,CSc1ccccc1C(=O)NCCCOC(C)C,-17.5
8,O=C(O)/C=C/C(=O)NCCCc1ccccc1,18.7
9,CC1=C(C(=O)OCCOC(C)C)C(c2cc3c(cc2Br)OCO3)C2=C(CCCC2=O)N1 (stereo not drawn),12.9
10,COc1cc(CC(CC(=O)O)CC(C)OCc2ccccc2)cc(OC)c1 (stereo not drawn),24.2
11,O=C(NNC(=O)c1ccccc1Cl)c1ccc2c(=O)n3c(nc2c1)CCC3,1.89
12,COc1ccc(CN(C)C(=O)c2ccc3c(=O)n4c(nc3c2)CCC4)cc1,-3.83
13,O=C(COc1ccccc1Cl)NNC(=O)c1ccc2c(=O)n3c(nc2c1)CCC3,-23
14,CC(OC(=O)c1ccc2c(=O)n3c(nc2c1)CCC3)C(N)=O (stereo not drawn),-8.53
15,O=C(Nc1ccc2nc3n(c(=O)c2c1)CCCC3)c1cccc([N+](=O)[O-])c1,-20.7
16,COc1ccc(COC(=O)c2ccc3c(=O)n4c(nc3c2)CCC4)cc1F,-0.76
17,O=C(c1ccc2c(=O)n3c(nc2c1)CCCCC3)N1CCN(c2ccc([N+](=O)[O-])cc2)CC1,25.7
18,CN(Cc1cccc(F)c1)C(=O)c1ccc2c(=O)n3c(nc2c1)CCC3,-4.16

# — PubChem BioAssay AID488890 (Southern Research Specialized Biocontainment Screening …, 2010)
